Compounds without any hit were thinned out: in the full panel of roughly 83,000, 20% have a hit.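 A percent growth of 40 corresponds to 60% growth inhibition; 0 means no net growth; -100 means all cells died. Active threshold: below 10.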 Unmarked numbers belong to inactive results. Calls of active or inactive are those of the source.

The source of these data is PubChem BioAssay (NCI).

Assay in all cases: NCI-60 one-dose screen, 48 h (100 = growth as untreated, 0 = no growth, -100 = all killed)
What all share (conditions): 10 µM

For assay [1], the system named is NCI-H23 lung.
For assay [2], the system named is NCI-H226 lung.
For assay [3], the system named is NCI-H322M lung.
Assay [4] concerns HOP-62 NSCLC.
For assay [5], the system named is NCI-H460 lung.
For assay [6], the system named is NCI-H522 lung.
The test system of assay [7] is A549/ATCC NSCLC.
For assay [8], the system named is 786-0 renal.
Assay [9] deals with K-562 leukemia.
In assay [10] the test system is MALME-3M melanoma.
For assay [11], the system named is MDA-MB-231 breast.
Assay [12] concerns RXF 393 renal.
Assay [13] deals with SF-268 CNS.
Assay [14] concerns SF-295 CNS.
Assay [15] concerns SF-539 CNS.
Assay [16] relates to UACC-257 melanoma.
Assay [17] has as its system M14 melanoma.
Assay [18] concerns COLO 205 colon.
The subject of assay [19] is DU-145 prostate.

With `O=C(O)C(c1ccccc1)C(O)c1ccccc1` (stereo not drawn), the growth in assay [1] is 104%; in [2], 77.8%; in [3] it was 97.6%; in [4], 101%; in [5], 106%; in assay [6] it was 96.1%. The growth in assay [7] is 90.8%; in [8], 107%; in assay [9], 100%; in assay [10], 117%; in [11], 102%; in [12], 107%. The growth in [13] is 105%; in assay [14], 96.5%; in assay [15] it was 98.4%; in assay [16], 85.7%; in assay [17], 104%.
For the compound `CCOC(=O)C/C(C)=N\O`, the growth was 100% in assay [1]; 98.4% in assay [2]; 97.9% in assay [3]; 90.2% in [4]; 106% in assay [5]; 95.6% in assay [7]. In addition, the growth in assay [8] is 96.1%; in [18], 104%; in assay [19], 107%; in [9] it was 94.4%; in assay [10], 98.9%; in assay [11], 105%. Moreover, the growth in assay [12] was 113%; in assay [13], 103%; in assay [14], 91.6%; in assay [15], 107%; in assay [17] it was 101%.
With `NC(CSC(c1ccccc1)(c1ccccc1)c1ccccc1)C(=O)O` (stereo not drawn), the growth in assay [1] is 61.3%; in assay [2], 87.6%; in [3], 43.9%; in [4], 44.5%; in assay [5], 13.6%; in assay [7], 25.7%. The growth in assay [8] was 49.4%; in [18], 23.2%; in [19], 29.9%; in assay [9], 14.5%; in assay [10] it was 51.1%; in assay [11], 4.8% (active). The growth in [12] is 3.38% (active); in assay [13], 43.3%; in assay [15] it was 10.3%; in assay [16], 52.3%; in assay [17], 13.6%.
As to `CCCCN(CCCC)CCCO`, the growth in assay [1] is 104%; in [2], 104%; in assay [3], 136%; in assay [4], 106%; in assay [5], 109%; in assay [7], 106%. Besides, the growth in assay [8] is 109%; in assay [18], 105%; in assay [19] it was 110%; in assay [9], 114%; in [10] it was 129%; in [11], 116%. For the same compound, the growth is 119% in assay [12]; 101% in [13]; 124% in assay [14]; 101% in assay [15]; 113% in [16]; 108% in assay [17].
With `O=S(=O)(O)c1ccc(Cl)c(Cl)c1`, the growth in [1] is 101%; in assay [2], 111%; in [3], 127%; in [4], 102%; in assay [5] it was 110%; in [7] it was 95.5%. For the same compound, the growth is 98.5% in [8]; 117% in assay [18]; 120% in assay [19]; 105% in assay [9]; 108% in assay [11]; 132% in assay [12]. In addition, the growth in assay [13] was 113%; in assay [14] it was 112%; in [15], 107%; in [16] it was 124%; in [17], 101%.
With `Cc1c(O)cnc2nn(-c3ccccc3)c(=N)n12`, the growth is 102% in [1]; 100% in assay [2]; 114% in assay [3]; 98.3% in assay [4]; 103% in assay [5]; 96.1% in assay [7]. Moreover, the growth in [8] was 102%; in assay [18], 123%; in assay [19], 110%; in [9], 101%; in [10], 124%; in assay [11], 103%. Also, the growth in assay [12] is 111%; in assay [13] it was 113%; in assay [14], 99.1%; in assay [15] it was 99.6%; in [17] it was 114%.
For the compound `CC[N+](C)(CC)CCO`, the growth in [1] was 107%; in [2], 92.7%; in assay [3] it was 104%; in [4], 92.6%; in [5], 105%; in assay [7], 94.1%. Further, the growth in assay [8] is 99.5%; in [18] it was 114%; in assay [19], 112%; in [9], 99.6%; in assay [10] it was 103%; in [11], 98.6%. In addition, the growth in assay [12] is 88.5%; in assay [13], 112%; in assay [14] it was 99.5%; in assay [15], 108%; in [17], 104%.
Take `CC1=CC(C)(C)NC(=S)N1c1ccc(S(=O)(=O)O)c2cccc(S(=O)(=O)O)c12`: the growth in assay [1] is 101%; in [2], 100%; in assay [3] it was 127%; in assay [4] it was 99.5%; in assay [5], 110%; in assay [7] it was 106%. For the same compound, the growth is 112% in assay [8]; 102% in assay [18]; 111% in assay [19]; 116% in assay [9]; 115% in [10]; 98.3% in assay [11]. Further, the growth is 107% in assay [12]; 104% in [13]; 113% in assay [14]; 105% in assay [15]; 112% in assay [16]; 107% in [17].
As to `COc1cc(C(N)=O)cc(OC)c1OC`, the growth in assay [1] was 101%; in assay [2], 102%; in assay [3] it was 106%; in assay [4], 99.6%; in assay [5] it was 111%; in [6], 102%. For the same compound, the growth was 108% in assay [8]; 101% in assay [18]; 112% in assay [19]; 112% in [9]; 110% in assay [10]; 105% in assay [11]. In addition, the growth in assay [12] is 119%; in assay [13], 101%; in [14], 100%; in [15], 98.9%; in assay [16], 102%; in assay [17], 107%.
For `O=[N+]([O-])c1ccc(N=Nc2ccccc2)cc1`, the growth in assay [1] was 90.4%; in assay [2], 89.4%; in assay [3], 80%; in [4], 96.4%; in [5], 120%; in assay [6], 81.1%. Besides, the growth in [7] was 89%; in assay [8] it was 92%; in assay [9], 87.2%; in assay [10], 101%; in assay [11] it was 88.9%; in assay [12], 107%. Also, the growth in assay [13] is 89.6%; in [14] it was 91.3%; in assay [15] it was 98.8%; in assay [16], 108%; in assay [17] it was 102%.
